# Values without a mark were called inactive. Results filed as inconclusive are left out. A call without a number means that no potency is given here. Active and inactive are the calls of the source. Unless noted, calls follow the shape of the dose curve; as a rule, active = well fitted curve in the direction sought with a large enough effect in the repeat runs; inconclusive = weak or mixed curves; inactive = no such curve, though single readings can be large; an effect the other way counts as inactive or inconclusive.
# Columns and labels:
# [1] = target: Thyrotropin receptor (Homo sapiens) (UniProt P16473); test: qHTS assay to identify small molecule agonists of the thyroid stimulating hormone receptor (TSHR) signaling pathway (AID 1224843; calls by dose curve; also: nearly all actives have a fitted effect of over 45% in size)
# How it was run: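 HEK293/TSHR, 800 cells/well; cpd 30 min RT; add cAMP-d2 + anti-cAMP-cryptate, 1 h RT; fluorescence read on plate reader. 15-pt titration, n=3.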
# [2] = qHTS assay to identify small molecule agonists of the hypoxia (HIF-1) signaling pathway - cell viability counter screen (AID 1224844; calls by dose curve; also: nearly all actives have a fitted effect of over 50% in size)
# How it was run: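 Cytotoxicity measured by CellTiter-Glo ATP luminescence in the wells also read for beta-lactamase signal. Cells were HRE-bla ME-180 (2,000/well, 0.5% dialyzed FBS), exposed to compounds for 17 h at 37C.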
# [3] = qHTS assay to identify small molecule agonists of H2AX (AID 1224845; active = well fitted activation curve with a large enough effect in the signal ratio in the repeat runs, not every such curve was filed as active; the % refers to the signal ratio)
# How it was run: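 Wild-type CHO-K1 cells, plated overnight, exposed 3hr at 37C to 15 concentrations (0.76% DMSO final). Lysed, then HTRF anti-pH2AX (S139) cryptate and anti-H2AX-d2 antibodies, 24 hr room temperature; 665/620 nm emission read.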
# [4] = qHTS assay to identify small molecule agonists of H2AX - cell viability counter screen (AID 1224847; calls by dose curve; also: top concentration of the series differs between compounds; nearly all actives have a fitted effect of over 30% in size)
# How it was run: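 CHO-K1 cells plated overnight at 37C, then exposed 3 h at 37C to compounds at 15 concentrations (0.76% DMSO final). Viability by CellTiter-Glo luminescence after 30 min at room temperature.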
# [5] = qHTS RealTime-Glo MT Cell Viability Assay in HepG2 cells - 24 hour (AID 1224867); also: nearly all actives have a fitted effect of over 50% in size
# How it was run: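 Luminescence read-out: viable HepG2 cells reduce a prosubstrate to a NanoLuc substrate, giving a signal proportional to live cell number. Reads taken at 0, 8, 16, 24, 32 and 40 h of compound exposure at 37 C.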
# [6] = qHTS RealTime-Glo MT Cell Viability Assay in HEK293 cells - 32 hour (AID 1224868); also: nearly all actives have a fitted effect of over 50% in size; also: potency is read from the fitted curve at half-maximal effect
# How it was run: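 Nonlytic real-time viability readout: viable cells convert prosubstrate to NanoLuc substrate, giving luminescence proportional to live cell number. HEK293, 600 cells/well, compound added after 5 h, continuous culture at 37 C.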
# [7] = A CellTox Green Cytotoxicity Assay to monitor cytotoxicity in HEK293 cells - 0 hour (AID 1224869); also: nearly all actives have a fitted effect of over 50% in size; also: potency is read from the fitted curve at half-maximal effect
# How it was run: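 Fluorescence from a DNA-binding dye excluded by viable cells was measured repeatedly in the same HEK293 wells (600 cells/well) during continuous compound exposure at 37 C. Each assay gives one read point: 0, 8, 16, 24, 32 or 40 h.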
# [8] = qHTS assay to identify small molecule agonists of the hypoxia (HIF-1) signaling pathway (AID 1224846; active = well fitted activation curve with a large enough effect in the signal ratio in the repeat runs, not every such curve was filed as active; the % refers to the signal ratio)
# How it was run: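 Compounds added to ME-180 cells carrying hypoxia-response-element beta-lactamase reporter (0.5% dialyzed FBS, 5 h preplating), 17 h at 37C; agonist activity detected by CCF4-AM B/G FRET read-out.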
# [9] = qHTS assay to identify small molecule antagonists of the estrogen related receptor (ERR) signaling pathway from Tox21 library (AID 1224848); also: nearly all actives have a fitted effect of over 50% in size; also: potency is read from the fitted curve at half-maximal effect
# How it was run: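 Compounds dissolved in DMSO are pin-transferred onto ERR reporter cells (2,000 per well) that have settled for 6 h at 37 C. Plates then incubate 18 h at 37 C before ONE-Glo luciferase reagent and a luminescence read 30 min later.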
# [10] = qHTS assay to identify small molecule agonists of the estrogen related receptor (ERR) signaling pathway from Tox21 library (AID 1224849; calls by dose curve; also: nearly all actives have a fitted effect of over 15% in size); details: ERR reporter cell line, ONE-Glo luciferase, 18 h; at 92.4 µM (top of the series) unless noted
# How it was run: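 Luminescent agonist read-out (One-Glo, 30-minute room-temperature incubation) following 18-hour compound treatment at 37 C of the ERR cell line, which had been plated 6 hours before dosing.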
# Sequence of Thyrotropin receptor (Homo sapiens) (P16473 whole entry, looked up): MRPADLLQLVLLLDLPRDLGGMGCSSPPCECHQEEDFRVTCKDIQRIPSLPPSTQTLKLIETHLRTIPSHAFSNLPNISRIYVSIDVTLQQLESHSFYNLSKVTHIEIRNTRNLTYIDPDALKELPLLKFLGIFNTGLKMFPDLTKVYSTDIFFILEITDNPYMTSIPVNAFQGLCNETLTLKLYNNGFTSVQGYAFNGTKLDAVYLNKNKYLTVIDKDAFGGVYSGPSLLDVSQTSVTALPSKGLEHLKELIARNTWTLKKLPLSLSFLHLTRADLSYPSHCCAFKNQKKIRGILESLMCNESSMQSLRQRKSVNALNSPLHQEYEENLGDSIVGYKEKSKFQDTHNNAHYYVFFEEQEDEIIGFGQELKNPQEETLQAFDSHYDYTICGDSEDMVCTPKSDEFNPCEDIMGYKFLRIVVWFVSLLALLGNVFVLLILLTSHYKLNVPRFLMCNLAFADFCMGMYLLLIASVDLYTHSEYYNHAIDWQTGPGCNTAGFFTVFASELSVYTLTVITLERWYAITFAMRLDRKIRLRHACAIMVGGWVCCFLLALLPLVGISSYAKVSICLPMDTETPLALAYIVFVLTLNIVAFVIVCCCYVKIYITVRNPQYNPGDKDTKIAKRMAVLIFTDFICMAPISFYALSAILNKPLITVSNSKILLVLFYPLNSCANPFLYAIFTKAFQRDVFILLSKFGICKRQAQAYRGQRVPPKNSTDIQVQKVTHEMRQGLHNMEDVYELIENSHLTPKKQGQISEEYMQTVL
Structure (SMILES),Potency [1],Potency [2],Potency [3],Potency [4],outcome [5],Potency [6],Potency [7],outcome [8],Potency [9],"activity change, positive = activation [10]"
Cc1cc(C)n(CO)n1,inactive,inactive,inactive,inactive,inactive,inactive,inactive,–,–,–
CC(C)(C(=O)O)c1ccc(C(O)CCCN2CCC(C(O)(c3ccccc3)c3ccccc3)CC2)cc1 (stereo unspecified),inactive,inactive,inactive,inactive,inactive,inactive,inactive,–,–,–
Cc1c(Cl)cccc1Nc1ccccc1C(=O)O,inactive,inactive,inactive,inactive,inactive,inactive,inactive,–,–,–
Nc1cccc2c(=O)[nH][nH]c(=O)c12,inactive,inactive,–,inactive,inactive,inactive,inactive,inactive,48.8 µM (active),-53.6%
O=C(Nc1ccc2c(c1)Cc1ccccc1-2)C(F)(F)F,inactive,inactive,inactive,inactive,inactive,–,inactive,–,–,–
O=C(O)c1ccccc1-n1cc(C(=O)O)c(=O)c2cc(Nc3c(F)cc(F)cc3Cl)c(Cl)cc21,inactive,inactive,inactive,inactive,inactive,inactive,inactive,–,–,–
CCCCCCCCCC(C)C=O (stereo unspecified),inactive,inactive,inactive,inactive,inactive,inactive,24.5 µM (active),–,–,–
O=C(OCCN1CCOCC1)c1cccnc1Nc1cccc(C(F)(F)F)c1,inactive,inactive,inactive,inactive,inactive,–,inactive,–,–,–
CC(C)=CCCC(C)C=O (stereo unspecified),inactive,inactive,inactive,inactive,inactive,inactive,inactive,–,–,–
COc1ccc(/C=C/c2cc(OC)cc(=O)o2)cc1,–,inactive,inactive,inactive,inactive,11.2 µM (active),inactive,inactive,inactive,55.8% [at 42.5 µM] (active)
S=c1[nH][nH]c(=S)s1,inactive,inactive,–,inactive,inactive,–,inactive,inactive,–,–
CCCOC(C)=O,inactive,–,inactive,inactive,inactive,inactive,inactive,inactive,–,–
CC(=O)Oc1cccc2c1C(=O)c1c(OC(C)=O)cc(C(=O)O)cc1C2=O,inactive,inactive,–,inactive,inactive,inactive,inactive,–,23.7 µM (active),-46.2% [at 42.5 µM]
C[C@@H](O)[C@H]1C(=O)N2C(C(=O)O)=C(S[C@@H]3CN[C@H](CNS(N)(=O)=O)C3)[C@H](C)[C@H]12,inactive,inactive,–,inactive,inactive,inactive,inactive,inactive,–,–
O=C(O)c1cccc(C(=O)O)c1C(=O)O,inactive,–,inactive,inactive,inactive,inactive,inactive,inactive,–,–
COC(=O)Cc1cccc2ccccc12,–,inactive,inactive,inactive,inactive,inactive,inactive,inactive,–,–
CC(CN=Cc1ccccc1O)N=Cc1ccccc1O (stereo unspecified),–,inactive,inactive,inactive,inactive,inactive,inactive,inactive,–,–
Nc1ccc(-c2ccc(F)cc2)cc1,–,inactive,inactive,inactive,inactive,inactive,inactive,inactive,inactive,52% (active)
CCC(=O)O[C@]1(C(=O)COC)[C@@H](C)C[C@H]2[C@@H]3CCC4=CC(=O)C=C[C@]4(C)C3(F)[C@@H](O)C[C@@]21C (stereo partly specified),inactive,–,inactive,inactive,inactive,inactive,inactive,inactive,inactive,-12.4% [at 42.5 µM]
CC(C)(C)c1ccc(CCC=O)cc1,–,inactive,inactive,inactive,inactive,inactive,inactive,inactive,–,–
COc1ccnc2c1CCCCC2S(=O)c1nc2ccccc2[nH]1 (stereo unspecified),inactive,–,–,inactive,inactive,7.56 µM (active),inactive,–,–,–
O=C(O)c1cc(C(=O)O)cc([N+](=O)[O-])c1,–,inactive,inactive,inactive,inactive,inactive,inactive,inactive,–,–
[O-][n+]1ccc(Cl)cc1,–,inactive,inactive,inactive,inactive,inactive,inactive,inactive,–,–
CC(C)(Cc1c[nH]c2ccccc12)NCC(O)COc1ccccc1C#N (stereo unspecified),–,inactive,inactive,inactive,inactive,16.9 µM (active),inactive,inactive,inactive,-15.2% [at 42.5 µM]
O=C(C1CCCCC1)N1CC(=O)N2CCCc3ccccc3C2C1 (stereo unspecified),inactive,–,inactive,inactive,inactive,inactive,inactive,inactive,–,–
O=C(O)c1c2ccccc2cc2ccccc12,inactive,inactive,–,inactive,inactive,43.5 µM (active),inactive,–,–,–
CCC(=O)O[C@@H]1C[C@H]2CC[C@]1(C)C2(C)C,–,inactive,inactive,inactive,inactive,inactive,inactive,inactive,inactive,0.21%

# Reference: PubChem BioAssay (Tox21)
